The supplement of paper PMC9694430

What was measured:
Experiment in all cases: thermal shift delta Tm vs DMSO control; higher = stronger stabilization (binding)
Settings in all cases: 12.5 µM; protein concentration 2 µM
LOC_OS01G57100-cb003 = test system: LOC_OS01G57100-cb003
How it was run: (§1)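 Purified, E. coli-expressed rice kinase domain constructs were tested by differential scanning fluorimetry in 96-well plates: 19.5 μl of 2 μM kinase in 100 mM potassium phosphate pH 7.5, 150 mM NaCl, 10% glycerol, 5 × SYPRO Orange, plus compound in DMSO. Fluorescence was read from 25°C to 95°C at 0.05°C/s. Melting temperatures came from Boltzmann fits, and the shift is the triplicate mean relative to protein with DMSO alone.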

LOC_OS01G60330-cb001 = test system: LOC_OS01G60330-cb001
How it was run: as §1

LOC_OS01G60700-cb002 = test system: LOC_OS01G60700-cb002
How it was run: as §1

LOC_OS01G63280-cb003 = test system: LOC_OS01G63280-cb003
How it was run: as §1

LOC_OS01G67340-cb003 = test system: LOC_OS01G67340-cb003
How it was run: as §1

LOC_OS01G70970-cb002 = test system: LOC_OS01G70970-cb002
How it was run: as §1

LOC_OS02G07810-cb001 = test system: LOC_OS02G07810-cb001
How it was run: as §1

LOC_OS02G08530-cb003 = test system: LOC_OS02G08530-cb003
How it was run: as §1

LOC_OS02G14120-cb001 = test system: LOC_OS02G14120-cb001
How it was run: as §1

LOC_OS02G17970-cb001 = test system: LOC_OS02G17970-cb001
How it was run: as §1

LOC_OS02G45750-cb003 = test system: LOC_OS02G45750-cb003
How it was run: as §1

LOC_OS02G54510-cb004 = test system: LOC_OS02G54510-cb004
How it was run: as §1

LOC_OS03G04050-cb001 = test system: LOC_OS03G04050-cb001
How it was run: as §1

LOC_OS03G12390-cb001 = test system: LOC_OS03G12390-cb001
How it was run: as §1

LOC_OS03G27990-cb004 = test system: LOC_OS03G27990-cb004
How it was run: as §1

LOC_OS03G50450-cb001 = test system: LOC_OS03G50450-cb001
How it was run: as §1

LOC_OS03G50810-cb003 = test system: LOC_OS03G50810-cb003
How it was run: as §1

LOC_OS04G35114-cb001 = test system: LOC_OS04G35114-cb001
How it was run: as §1

LOC_OS04G38480-cb003 = test system: T1, LOC_OS04G38480-cb003
T1 sequence (whole entry): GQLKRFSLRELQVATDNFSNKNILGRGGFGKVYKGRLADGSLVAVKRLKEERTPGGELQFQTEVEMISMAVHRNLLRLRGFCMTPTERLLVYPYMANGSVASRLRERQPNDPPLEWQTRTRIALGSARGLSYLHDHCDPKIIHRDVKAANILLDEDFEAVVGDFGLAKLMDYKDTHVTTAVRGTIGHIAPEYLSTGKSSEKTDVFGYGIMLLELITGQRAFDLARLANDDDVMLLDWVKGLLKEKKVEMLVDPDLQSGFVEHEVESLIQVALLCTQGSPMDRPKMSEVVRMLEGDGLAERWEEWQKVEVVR
How it was run: as §1

LOC_OS04G41100-cb001 = test system: T2, LOC_OS04G41100-cb001
T2 sequence (whole entry): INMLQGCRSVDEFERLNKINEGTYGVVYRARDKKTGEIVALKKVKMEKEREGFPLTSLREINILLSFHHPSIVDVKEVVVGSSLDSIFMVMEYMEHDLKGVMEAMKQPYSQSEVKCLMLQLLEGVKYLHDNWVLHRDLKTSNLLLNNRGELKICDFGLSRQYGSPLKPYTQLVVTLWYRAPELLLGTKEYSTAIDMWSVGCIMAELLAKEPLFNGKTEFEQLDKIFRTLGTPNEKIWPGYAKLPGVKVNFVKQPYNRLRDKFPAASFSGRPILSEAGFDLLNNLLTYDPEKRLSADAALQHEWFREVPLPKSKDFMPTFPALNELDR
How it was run: as §1

Structure (SMILES)	thermal shift delta Tm (LOC_OS01G57100-cb003) [°C]	thermal shift delta Tm (LOC_OS01G60330-cb001) [°C]	thermal shift delta Tm (LOC_OS01G60700-cb002) [°C]	thermal shift delta Tm (LOC_OS01G63280-cb003) [°C]	thermal shift delta Tm (LOC_OS01G67340-cb003) [°C]	thermal shift delta Tm (LOC_OS01G70970-cb002) [°C]	thermal shift delta Tm (LOC_OS02G07810-cb001) [°C]	thermal shift delta Tm (LOC_OS02G08530-cb003) [°C]	thermal shift delta Tm (LOC_OS02G14120-cb001) [°C]	thermal shift delta Tm (LOC_OS02G17970-cb001) [°C]	thermal shift delta Tm (LOC_OS02G45750-cb003) [°C]	thermal shift delta Tm (LOC_OS02G54510-cb004) [°C]	thermal shift delta Tm (LOC_OS03G04050-cb001) [°C]	thermal shift delta Tm (LOC_OS03G12390-cb001) [°C]	thermal shift delta Tm (LOC_OS03G27990-cb004) [°C]	thermal shift delta Tm (LOC_OS03G50450-cb001) [°C]	thermal shift delta Tm (LOC_OS03G50810-cb003) [°C]	thermal shift delta Tm (LOC_OS04G35114-cb001) [°C]	thermal shift delta Tm (LOC_OS04G38480-cb003) [°C]	thermal shift delta Tm (LOC_OS04G41100-cb001) [°C]
COc1ccc2[nH]cc(/C=C3\C(=O)Nc4ccc(NC(=O)CCN5CCCCC5)cc43)c2c1	0.21	1.51	1.62	1.06	1.09	0.85	0.83	1.82	1.59	1.88	4.5	0.79	0.56	1.22	1.19	0.34	3.45	5.49	2.41	0.9
C=CC(=O)Nc1cccc(C)c1Nc1ncc2cc(-c3c(Cl)c(OC)cc(OC)c3Cl)ccc2n1	1.11	1.2	0.26	-0.06	0.6	0.35	0.78	0.7	1.59	0.63	1.09	0.44	0.49	-0.06	0.28	0.23	0.27	0.49	2.08	0.27
Cc1cc2c(F)c(Oc3ncnn4cc(OC[C@@H](C)OC(=O)[C@H](C)N)c(C)c34)ccc2[nH]1	2.01	2.03	1.53	0.53	0.06	0.49	0.41	0.78	0.99	0.23	1.3	-0.11	0.25	-0.23	1.72	-0.29	0.18	5.17	0.59	0.68
O=c1c(O)c(-c2ccc(O)c(O)c2)oc2cc(O)cc(O)c12 [Quercetin]	2.71	8.09	0.35	10.7	5.98	2.14	2.05	2.33	3.39	1.77	3.32	0.4	0.73	5.69	2.91	2.18	2.6	4.71	3.37	0.61
NC(=O)c1ccc(N(C(N)=O)c2c(F)cccc2F)nc1-c1ccc(F)cc1F	-0.23	-0.16	0.91	-0.21	-0.08	0.4	0.66	0.7	-0.49	0.09	-0.83	-0.06	0.39	-0.04	0.18	0.14	0.25	0.57	-0.04	0.38
CCS(=O)(=O)c1cccc(-c2cc(C(=O)NC3CCN(C)CC3)c(C)c3[nH]c4ncc(C)cc4c23)c1	1.61	3.88	0.41	-0.02	0.99	6.38	0.49	4.38	10.6	0.54	5.63	2.03	-0.02	6.67	3.82	3.53	5.67	6.23	3.14	0.65
C=CC(=O)Nc1cccc(Nc2nc(Nc3ccc(N4CCN(C(C)=O)CC4)cc3OC)ncc2C(F)(F)F)c1 [Rociletinib (CO-1686, AVL-301)]	3.39	1.53	1.63	-0.27	0.52	1.38	1	5.28	1.71	0.49	1.53	0.29	0.43	11.1	0.66	1.7	2.22	2.08	0.94	0.4
Cc1cnc(Nc2ccc(OCCN3CCCC3)cc2)nc1Nc1cccc(S(=O)(=O)NC(C)(C)C)c1	2.1	1.83	0.56	0.21	0.84	2.94	0.5	2.64	7.4	0.44	2.37	0.89	0.72	3.03	1.33	1.51	3.13	3.12	1.88	0.68
C=CC(=O)Nc1ccc2ncnc(Nc3cccc(Br)c3)c2c1	0.86	0.41	0.96	-0.32	-0.12	0.22	0.8	0.61	-0.18	0.66	0.51	0.24	0.68	-0.11	0.2	0.37	0.27	0.79	0.18	0.35
COc1cc2ncnc(Oc3cccc(NC(=O)Nc4cc(C(C)(C)C(F)(F)F)on4)c3)c2cc1OC	1.91	0.64	0.86	1.66	0.78	0.38	0.77	1.04	1.43	0.45	0.81	1.05	0.36	0.21	0.47	0.59	0.19	0.57	0.16	0.2
C[C@H](Nc1ncnc2[nH]cnc12)c1cc2ccc(F)cc2nc1-c1ccccn1	2.29	1.36	2.33	0.52	0.95	0.17	0.74	0.28	0.28	0.95	0.75	0.11	0.38	0.1	0.16	0.69	0.49	0.44	1.43	0.13
CN1CCN(c2ccc(C(=O)Nc3n[nH]c4ccc(Cc5cc(F)cc(F)c5)cc34)c(NC3CCOCC3)c2)CC1 [Entrectinib (RXDX-101)]	0.09	4.04	0.42	-0.06	0.57	1.01	0.27	3.95	5.28	0.09	8.16	1.58	0.06	2.99	0.44	0.86	7.06	7.44	2.7	0.77
O=C(c1cccc(Cl)c1F)N1CCN(Cc2cccc(Nc3nccs3)n2)CC1	1.37	0.61	1.32	0.37	0.2	0.46	1.01	2.51	9.07	-0.27	0.38	0.15	0.55	0.36	0.38	0.14	1.09	7	2.88	0.42
